Structures are written as SMILES. The panel holds about 83,000 compounds, 20% with a hit somewhere; the sample as a whole holds those more often.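 Testing used 96-well plates and a 48-hour single-concentration exposure. Example: -40 means 40% of the starting cells died.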 Unmarked numbers belong to inactive results. The source made the active and inactive calls. The calls were made as follows: active = growth percent below 10; inactive = the rest.

Test systems include HCT-15 colon; HT29 colon; SNB-19 CNS; U251 CNS; PC-3 prostate; SK-MEL-5 melanoma; UACC-62 melanoma; LOX IMVI melanoma; SK-MEL-28 melanoma; SK-MEL-2 melanoma; EKVX NSCLC; SN12C renal; UO-31 renal; TK-10 renal; ACHN renal; CAKI-1 renal; A498 renal; CCRF-CEM leukemia; MOLT-4 leukemia.
Common to all, as to experiment: NCI-60 one-dose screen, 48 h (100 = growth as untreated, 0 = no growth, -100 = all killed)
Holding throughout (details): 10 µM unless noted

As for `COc1ccc(Cn2cc3c(c2-c2cc(OC)c(OC)c(OC)c2)CCc2cnoc2-3)cc1`, the growth was 17.5% in the assay with HCT-15 colon; 11% with HT29 colon; 44.3% in the assay with SNB-19 CNS; 29.3% in the assay with U251 CNS; 25.7% with PC-3 prostate; 17% in the assay on SK-MEL-5 melanoma. Moreover, the growth was 40.5% in the assay on UACC-62 melanoma; 38.1% in the assay on LOX IMVI melanoma; 45% in the assay with SK-MEL-28 melanoma; 42.8% in the assay with SK-MEL-2 melanoma; 34.8% with EKVX NSCLC; 34.6% in the assay with SN12C renal. For the same molecule, the growth in the assay with UO-31 renal is 30.4%; with TK-10 renal it was 73.8%; in the assay with ACHN renal it was 33.1%; in the assay on CAKI-1 renal it was 21.2%; in the assay with A498 renal, 3.83% (active); with CCRF-CEM leukemia it was 12.9%. The growth with MOLT-4 leukemia was 23.3%.

Turning to `COc1cc(-c2nn(C(=O)NS(=O)(=O)c3ccccc3)cc2-c2ccncc2)ccc1Cl`, the growth with HCT-15 colon is 97.9%; with HT29 colon, 53.9%; with SNB-19 CNS it was 95.3%; in the assay on U251 CNS, 81.6%; with PC-3 prostate, 78.2%; in the assay on SK-MEL-5 melanoma, 95.6%. The growth with UACC-62 melanoma is 66.7%; in the assay on LOX IMVI melanoma it was 71.5%; with SK-MEL-28 melanoma, 91.8%; in the assay on SK-MEL-2 melanoma it was 94.8%; in the assay with EKVX NSCLC, 56.1%; in the assay with SN12C renal, 82.4%. Also, the growth in the assay on UO-31 renal is 69.7%; in the assay with TK-10 renal it was 83%; with ACHN renal it was 80.3%; with CAKI-1 renal it was 84.8%; with A498 renal, 60.3%; with CCRF-CEM leukemia, 92.8%. For the same molecule, the growth with MOLT-4 leukemia is 83.9%.

Turning to `COc1ccc(Nc2nn3c(-c4ccccc4)cc(-c4ccccc4)nc3c2C(N)=O)c(OC)c1`, the growth was 70.5% in the assay with HCT-15 colon; 41.9% with HT29 colon; 58.2% in the assay with SNB-19 CNS; 18.6% in the assay with U251 CNS; 44.6% in the assay with PC-3 prostate; 55.9% in the assay on SK-MEL-5 melanoma. The growth with UACC-62 melanoma is 40.7%; in the assay with LOX IMVI melanoma, 54.6%; with SK-MEL-28 melanoma it was 71%; with SK-MEL-2 melanoma, 70.1%; with EKVX NSCLC it was 67.7%; in the assay on SN12C renal, 46.4%. The growth was 86.9% in the assay with UO-31 renal; 29.7% in the assay with TK-10 renal; 67% with ACHN renal; 77.4% in the assay on CAKI-1 renal; 70.5% in the assay with A498 renal; 73.2% in the assay on CCRF-CEM leukemia. In the assay with MOLT-4 leukemia, the growth was 72.3%.

Regarding `CN(C[C@H]1Cc2c(cccc2N2CCN(c3ncccn3)CC2)CN1)[C@H]1CCCc2cccnc21`, the growth in the assay on HCT-15 colon was 31.6%; in the assay on HT29 colon, 21.2%; with SNB-19 CNS, 41%; in the assay with U251 CNS, 24.1%; in the assay with PC-3 prostate, 34.2%; with SK-MEL-5 melanoma it was 26.9%. The growth in the assay with UACC-62 melanoma is 53.7%; in the assay on LOX IMVI melanoma it was 36.4%; with SK-MEL-28 melanoma, 65.2%; in the assay on SK-MEL-2 melanoma it was 68.8%; in the assay on EKVX NSCLC it was 37.7%; in the assay on SN12C renal, 39.9%. Also, the growth in the assay with UO-31 renal was 16.9%; in the assay on TK-10 renal, 38%; in the assay with ACHN renal it was 35.5%; in the assay with CAKI-1 renal, 33.5%; with A498 renal, 58.1%; in the assay on CCRF-CEM leukemia, 22.4%. Also, in the assay with MOLT-4 leukemia, the growth was 27.9%.

As to `CC(C)(C)n1cc(-c2ccnc(NCCCNS(=O)(=O)c3ccc(Br)cc3)c2)c(-c2cccc(O)c2)n1`, the growth is -47.3% (active) in the assay on HCT-15 colon; 1.23% (active) in the assay on HT29 colon; 48.7% in the assay on SNB-19 CNS; 29.5% in the assay with U251 CNS; 16.9% with PC-3 prostate; 15.1% in the assay with SK-MEL-5 melanoma. The growth in the assay with UACC-62 melanoma is 42.9%; in the assay on LOX IMVI melanoma, -75.6% (active); with SK-MEL-28 melanoma it was -32.1% (active); in the assay with SK-MEL-2 melanoma, 19%; in the assay with EKVX NSCLC, 50.1%; in the assay on SN12C renal, 42.9%. For the same molecule, the growth in the assay on UO-31 renal was 39%; in the assay on TK-10 renal, 90.1%; in the assay on ACHN renal it was 33.1%; with CAKI-1 renal, 36.7%; with A498 renal it was 35.1%; in the assay with CCRF-CEM leukemia, 25.5%. In the assay with MOLT-4 leukemia, the growth was 6.97% (active).

Consider `C=C1CC2(OC1=O)C(=O)N(CCCN1C(=O)C3(CC(=C)C(=O)O3)c3ccccc31)c1ccccc12` (stereo not drawn), for which the growth with HCT-15 colon was -28.1% (active); in the assay with HT29 colon, -51.5% (active); in the assay on SNB-19 CNS, 76.6%; with U251 CNS, 45.4%; in the assay on PC-3 prostate, 51.3%; in the assay with SK-MEL-5 melanoma, 74.4%. The growth with UACC-62 melanoma was 23.2%; with LOX IMVI melanoma, -82.8% (active); with SK-MEL-28 melanoma, -13.8% (active); with SK-MEL-2 melanoma it was 52.8%; in the assay on EKVX NSCLC, 69.9%; in the assay with SN12C renal, -38.6% (active). Also, the growth with UO-31 renal was -39.3% (active); in the assay with TK-10 renal, -9.34% (active); in the assay with ACHN renal, -17.9% (active); in the assay on CAKI-1 renal, -7.27% (active); in the assay with A498 renal, 70.4%; in the assay with CCRF-CEM leukemia, -13.8% (active). Further, the growth with MOLT-4 leukemia is 1.03% (active).

With `C=C(C)[C@@H]1CC[C@]2(C(=O)O)CC[C@]3(C)[C@H](CC[C@@H]4[C@@]5(C)C[C@@H](CC#Cc6ccc(C(F)(F)F)cc6)[C@H](O)C(C)(C)[C@@H]5CC[C@]43C)[C@@H]12`, the growth in the assay on HCT-15 colon was 36.2%; with HT29 colon, 15.7%; with SNB-19 CNS, 30.8%; in the assay on U251 CNS, -4.28% (active); in the assay on PC-3 prostate it was -52.2% (active); with SK-MEL-5 melanoma it was -32.9% (active). The growth in the assay on UACC-62 melanoma was -31.5% (active); in the assay with LOX IMVI melanoma, -53.5% (active); with SK-MEL-28 melanoma, -40.8% (active); with SK-MEL-2 melanoma it was -27% (active); in the assay with EKVX NSCLC, 24.3%; in the assay with SN12C renal, 17.6%. The growth in the assay with UO-31 renal was 41%; with TK-10 renal, 38.2%; in the assay with ACHN renal it was 31.2%; with CAKI-1 renal, 50%; with A498 renal, -36.1% (active); in the assay on CCRF-CEM leukemia, -2.71% (active). Moreover, the growth with MOLT-4 leukemia is 4.32% (active).

Source of the values: PubChem BioAssay (NCI).
